CYP2C19 act – human CYP2C19 activators, primary screen, biochemical, luminescence; Cytochrome P450 2C19 (Homo sapiens), P33261; recombinant CYP2C19, luciferin-H EGE luminescence; active compounds read high; 0 = fully inhibited enzyme, 1 = untreated enzyme; activation factor at 5 µM; 96,000 tested, under 10 active; AID 1025, 2008;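 active = activation factor of at least 2 at 5 µM in the primary screen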;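 note: 0 = wells with 2.5 mM tranylcypromine and 1 = vehicle-only wells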
Target sequence (P33261 whole entry, looked up): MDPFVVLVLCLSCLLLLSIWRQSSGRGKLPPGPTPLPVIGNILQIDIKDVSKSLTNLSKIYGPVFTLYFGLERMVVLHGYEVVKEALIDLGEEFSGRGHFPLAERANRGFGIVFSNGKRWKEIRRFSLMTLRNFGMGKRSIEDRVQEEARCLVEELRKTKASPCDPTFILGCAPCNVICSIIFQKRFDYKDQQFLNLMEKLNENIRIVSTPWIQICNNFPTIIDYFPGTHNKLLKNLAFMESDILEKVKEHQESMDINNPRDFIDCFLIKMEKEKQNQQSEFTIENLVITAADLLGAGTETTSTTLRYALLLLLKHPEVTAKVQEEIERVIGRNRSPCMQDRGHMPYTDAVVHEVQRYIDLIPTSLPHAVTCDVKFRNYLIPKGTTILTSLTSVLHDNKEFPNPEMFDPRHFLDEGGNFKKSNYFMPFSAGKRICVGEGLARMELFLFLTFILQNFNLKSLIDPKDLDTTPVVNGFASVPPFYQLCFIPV
CYP2C9 inh – blockers of cytochrome P450 2C9 activity – biochemical, luminescence, ADME assay, primary screen; P11712; CYP2C9 Supersomes, luciferin-H conversion; inhibition, % at 5 µM; 96,000 tested, 20% active; AID 777, 2007;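 active = blocking of liver enzyme CYP2C9 beyond about 50% at 5 µM, limit read from the data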
CYP2C9 act – human CYP2C9 activators, primary screen, biochemical, luminescence | Cytochrome P450 2C9 (Homo sapiens), P11712 | activation factor at 5 µM | 96,000 tested, 1.4% active | recombinant CYP2C9, luciferin-H conversion; active compounds read high; factor 1 = untreated enzyme, 0 = blocked;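 active = activation factor of 2 or more for CYP2C9 at a 5 µM dose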;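 note: 0 = sulfaphenazole-blocked wells and 1 = vehicle-only wells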
CYP2C19 inh – blockers of cytochrome P450 2C19 activity – biochemical, luminescence, ADME assay, primary screen | 96,000 tested, 21% active | inhibition, % at 5 µM | CYP2C19 Supersomes, luciferin-H EGE luminescence, 30 min | AID 778, 2007 | P33261;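 active = CYP2C19 inhibition above a set limit at 5 µM in the primary screen, cut at about 50% in these data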;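 note: plate controls were negative control wells for no effect and 2.5 mM tranylcypromine positive control for full effect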
The depositor's hits bear a star. Compounds with a hit are over-represented: about 31% of the library has one in this group of screens.

SMILES | CYP2C19 act | CYP2C9 inh | CYP2C9 act | CYP2C19 inh
O=S(=O)(c1cccc2c(S(=O)(=O)N3CCCC3)cccc12)N1CCCC1 | 1 | 16.3 | 0.8 | 0.7
CCN1CCN(C(=O)C2=C(C(=O)O)CCCC2)CC1 | 0.9 | 12.7 | 0.9 | 7.1
COC(=O)COC(=O)CC(CC(N)=O)c1ccccc1 (stereo unspecified) | 0.8 | 4.8 | 1 | 18.0
CCN1CCN(c2nc3ccccc3nc2C(C#N)C(=O)OCc2ccccc2)CC1 (stereo unspecified) | 0.2 | 56.7* | 0.4 | 82.1*
Cc1nnc(NC(=O)c2sc3ccccc3c2Cl)s1 | 0.8 | 55.3* | 0.4 | 18.8
Cc1ccc(S(=O)(=O)NCC(c2ccccc2)N2CCN(CCC#N)CC2)cc1 (stereo unspecified) | 0.2 | 2.4 | 1 | 75.9*
COc1ccc(/C=C(/C(=O)Nc2ccccc2C(=O)NC(C)C)c2ccccc2)cc1 | 0.6 | 59.9* | 0.4 | 43.4
C#CC1(O)CC(C)N(C)C(C)C1 (stereo unspecified) | 1.1 | -4.8 | 1 | -6.6
CCOc1cc(N2CCOCC2)c(OCC)cc1NC(=O)CN1C(=O)NC2(CCc3ccccc32)C1=O (stereo unspecified) | 0.8 | 44.2 | 0.6 | 20.9
CCCN1CCN(CCCNC(=O)Cn2nc(-c3ccc(C)cc3)ccc2=O)CC1 | 1.1 | 14.6 | 0.9 | -11.4
COCC(=O)NCCc1nc2ccccc2[nH]1 | 1 | 5.2 | 0.9 | -0.2
O=C(NCc1cccs1)C1CCCN(S(=O)(=O)c2cccs2)C1 (stereo unspecified) | 0.8 | 72.4* | 0.3 | 22.3
O=C(NCCCN1CCOCC1)c1ccccc1 | 1.1 | 11.2 | 0.9 | -7.3
CCOC(=O)C1=C(c2ccccc2)N=c2s/c(=C\c3ccc(O)cc3)c(=O)n2C1c1cccs1 (stereo unspecified) | 1 | 13.3 | 0.9 | 0.3
O=C(N1CCOCC1)N(Cc1cccs1)C1CCCC1 | 1 | 3.6 | 1 | 4.2
Cc1cc(N2CCCC2=O)c(N)cc1N | 1.1 | -18.3 | 1.2 | -14.0
O=C(Cn1cnc2ccccc21)Nc1cc(C(F)(F)F)ccc1N1CCOCC1 | 0.8 | 29.4 | 0.7 | 21.5
CCOc1ccc(CC2S/C(=N/c3ccccn3)NC2=O)cc1 (stereo unspecified) | 0.3 | 21.5 | 0.8 | 72.0*
C=CCc1ccc(OCCn2cccc2C=O)c(OC)c1 | 0.3 | 39.2 | 0.6 | 69.7*
CCOC(=O)c1ccc(NC(=O)c2nccnc2C(=O)O)cc1 | 1.1 | -29.7 | 1.3 | -10.9
NC(=O)C(c1ccc(Cl)cc1Cl)c1ncc(C(F)(F)F)cc1Cl (stereo unspecified) | 0.1 | 17.8 | 0.8 | 87.9*
CCn1cc(Br)c(C(=O)Nc2cccc(SC)c2)n1 | 0.2 | 38.1 | 0.6 | 81.1*
Cc1cccc2cc(C#N)c(SCC(=O)N3CCC(C)CC3)nc12 | 0.6 | 58.7* | 0.4 | 35.2
Cc1ccccc1C(=O)NCc1nnc(SCC(=O)N2CCN(c3ccccc3)CC2)n1C | 0.9 | 1.0 | 1 | 12.5
Cn1c(Cc2cccs2)nnc1SCC(=O)N1CCc2ccccc21 | 0.9 | 2.5 | 1 | 9.0
SMILES | CYP2C19 act | CYP2C9 inh | CYP2C9 act | CYP2C19 inh
CC1CCN(CC(O)COc2cccc(F)c2)CC1 (stereo unspecified) | 0.6 | -5.7 | 1.1 | 40.4
O=C(/C=C/c1ccc(OCCCF)cc1)NCc1ccc(Cl)cc1 | 0.7 | 9.7 | 0.9 | 34.2
COc1ccc(C)cc1NC(=O)CN(c1ccccc1)S(C)(=O)=O | 0.8 | 50.6* | 0.5 | 22.4
Cc1noc(C)c1C(=O)NCCc1ccccc1 | 0.9 | -7.9 | 1.1 | 5.3
Cc1cc(NC(=O)CCCC(=O)NCc2cccs2)no1 | 0.9 | -0.8 | 1 | 13.1
O=c1c2[nH]c3ccc(Cl)cc3c2ncn1CCN1CCCCC1 | 0.3 | 59.3* | 0.4 | 74.0*
CCOC(=O)C1CCCN(c2cc(=O)n(Cc3ccc(F)cc3)c(=O)[nH]2)C1 (stereo unspecified) | 1 | 4.7 | 1 | 2.8
Cc1ccc(C(=O)CC2(O)C(=O)N(Cc3ccccc3)c3ccccc32)o1 (stereo unspecified) | 0.7 | -17.0 | 1.2 | 30.6
O=C(CC1OC(=O)c2ccccc21)c1ccco1 (stereo unspecified) | 1.1 | -10.6 | 1.1 | -9.5
O=S(=O)(c1ccc2c(c1)OCCO2)N1CCC(n2nnc3cc(C(F)(F)F)ccc32)CC1 | 0.1 | -52.2 | 1.5 | 93.5*
O=C(OCc1ccccc1)c1ccc2c(c1)-c1ccccc1C2=O | 0.7 | 55.3* | 0.4 | 34.6
N#CC1=C(SCC(=O)NC2CC2)NC(=O)C(C#N)C12CCCCC2 (stereo unspecified) | 0.8 | 67.9* | 0.3 | 19.6
CCSc1nc(-c2ccccc2)c(C#N)c(=O)[nH]1 | 1 | 28.7 | 0.7 | 2.7
C=CCN1C(=O)C(O)(CC(=O)c2ccccc2)c2ccccc21 (stereo unspecified) | 0.3 | 38.1 | 0.6 | 74.6*
Brc1cccc(-c2cnc3n2CCCCC3)c1 | 0.2 | 6.6 | 0.9 | 82.9*
Cc1c(C(=O)N2CCc3ccccc3C2)sc2nc(-c3ccccc3)cn12 | 0.4 | 53.0* | 0.5 | 58.8*
CCOC(=O)Oc1ccc2c(=O)c(Oc3cccc(C)c3)coc2c1 | 1.1 | -82.5 | 1.8 | -7.8
O=S(=O)(Nc1cccnc1)c1ccc(Cl)c(C(F)(F)F)c1 | 0.3 | 57.1* | 0.4 | 71.8*
CC(C)c1nc(N2CCN(C(=O)c3ccccc3)CC2)c(C#N)c2c1COC(C)(C)C2 | 0.3 | 81.4* | 0.2 | 72.3*
C=CCNc1nc(N2CCCCC2)c(C#N)c2c1CN(Cc1ccccc1)CC2 | 0.4 | 90.3* | 0.1 | 61.6*
CCOC(=O)CSC(CC)C(=O)Nc1nnc(CC)s1 (stereo unspecified) | 1 | 42.2 | 0.6 | -3.9
CCOC(=O)C1CCCN(S(=O)(=O)c2ccc(OC)cc2)C1 (stereo unspecified) | 0 | -141.8 | 2.4* | 96.4*
CCOC(=O)c1nnn(-c2nonc2N)c1COc1ccccc1 | 0.5 | 87.6* | 0.1 | 48.2
CCOC(=O)N1CCN(C(=O)Nc2ccccc2Cl)CC1 | 0.8 | -4.9 | 1 | 15.6
CC(NC(=O)COC(=O)CCNC(=O)c1ccco1)C12CC3CC(CC(C3)C1)C2 (stereo unspecified) | 0.5 | 55.6* | 0.4 | 51.2*
